Among all 33,000 compounds or so, about 95 (0.3%) were called active.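 How the source made its calls: active means inhibition above 40% in the primary screen; inactive means the rest.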 The list comes from a sample in which actives are over-represented; it also holds similar structures and randomly drawn compounds.
biological target: Coagulation factor XI (Homo sapiens) (UniProt P03951); assay: human FXIa protease inhibitors, primary screen, biochemical, single compound per well (AID 687); details: purified human FXIa, fluorogenic AMC substrate cleavage; at 10 µM; hits give high values;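 further: 0% = enzyme without compound and 100% = blank wells lacking enzyme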
Sequence (P03951 19-387 limits assumed): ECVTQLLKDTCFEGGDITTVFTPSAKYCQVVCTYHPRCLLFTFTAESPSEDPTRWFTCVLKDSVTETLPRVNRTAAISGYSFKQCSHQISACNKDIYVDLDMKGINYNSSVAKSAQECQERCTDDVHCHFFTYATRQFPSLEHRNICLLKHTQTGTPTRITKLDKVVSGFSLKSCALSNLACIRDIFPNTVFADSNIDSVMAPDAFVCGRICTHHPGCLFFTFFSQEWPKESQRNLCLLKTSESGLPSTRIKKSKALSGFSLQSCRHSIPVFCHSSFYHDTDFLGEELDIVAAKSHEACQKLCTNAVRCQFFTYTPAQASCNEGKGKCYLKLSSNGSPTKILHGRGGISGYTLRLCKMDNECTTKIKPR
Sequence (P03951 388-625 limits assumed): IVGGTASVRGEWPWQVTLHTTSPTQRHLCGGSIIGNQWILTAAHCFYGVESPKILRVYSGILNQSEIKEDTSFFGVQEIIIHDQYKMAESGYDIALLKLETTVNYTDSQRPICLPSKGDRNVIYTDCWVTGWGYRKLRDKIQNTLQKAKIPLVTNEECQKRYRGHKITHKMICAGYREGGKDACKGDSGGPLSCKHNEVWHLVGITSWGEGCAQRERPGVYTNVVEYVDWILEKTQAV

inhibition, inactive:
Cn1c(N)c(C(=O)COC(=O)C23CC4CC(CC(C4)C2)C3)c(=O)n(C)c1=O 21.8%
COc1ccc(C(=O)CSc2nccc(=O)[nH]2)cc1 4.89%
Cc1ccc(-c2csc(NC(=O)c3cccs3)n2)cc1 -11.7%
CCNC(=O)N1CCNC(=O)C1CC(=O)Nc1ccc(C(=O)OCC)cc1 (centres undefined) -0.73%
CCCc1nc2oc3c(OCC)ncnc3c2c2c1COC(C)(C)C2 26%
Cc1cccc(Cn2c(SCCO)nc3c2c(=O)n(C)c(=O)n3C)c1 -5.34%
COc1ccccc1NC(=O)/C=C/C(N)=O 4.44%
CC(=O)c1c(C)[nH]c(C(=O)NCc2ccc(C)cc2)c1C 4.49%
Cc1cc(C)cc(OCc2nnc(SCC(=O)OC3CCCCC3)o2)c1 2.82%
CCc1cccc(C)c1N(C(=O)Cn1c(CO)nc2ccccc21)C(C)COC (centres undefined) 20.8%
CCCOc1cccc(C(=O)Nc2nnn(CCC)n2)c1 -6.61%
Cc1cc(=O)oc(C)c1C(=O)N1CCCCC1 32.7%
O=C1C=C(NCCNc2c(F)c(F)c(CO)c(F)c2F)CCC1 -9.07%
C=CCn1c(N)cc(=O)nc1SCC(=O)Nc1cccc2ccccc12 9.45%
COC(=O)C1C(=O)NCC1c1ccc(C)cc1 (centres undefined) 8.67%
Cc1ccc(-c2noc(CSc3nnc(-c4ccncc4)n3-c3ccc(F)cc3)n2)cc1 4.76%
CCOc1ccc(C(O)Cc2nc3ccccc3n2C)cc1 (centres undefined) 4.61%
CCn1c(CC(=O)Nc2ccc(C)cc2)nnc1SCC(=O)Nc1nc(C)cs1 0.06%
COC(=O)c1cccc(-n2[nH]nnc2=S)c1 8.73%
O=C(CN1CCSCC1)N/N=C/c1ccc(F)cc1 -8.31%
CC1CCC2(CC1)NC(=O)N(CC(=O)c1cccn1C)C2=O (centres undefined) -10.7%
CCOC(=O)N1CCN(Cc2nc(N)nc(Nc3ccc(C)cc3)n2)CC1 17.1%
Cc1ccnc(NC(=O)c2ccc(NC(=O)c3ccco3)cc2)c1 1.44%
CCCC(C(=O)NCc1ccco1)N(C(=O)CNS(=O)(=O)c1ccccc1)C1CCCC1 (centres undefined) -1.8%
COc1ccccc1NC(=O)C1CCCN(c2cc(C)nc3ncnn23)C1 (centres undefined) -7.53%
O=C(CC1NCCNC1=O)Nc1ccc(Oc2ccccc2)cc1 (centres undefined) 0%
CCCCN1C(=O)CC(N2CCOCC2)C1=O (centres undefined) 4.69%
CCOc1c(Cl)cc(/C=N/O)cc1OC -2.81%
CC(C)(C)Oc1ncc(Br)c(OC(C)(C)C)n1 -4.12%
Cc1cc(C(F)(F)F)n2ncc(-c3ccccc3)c2n1 -2.08%
O=C(CCn1c(SCC(=O)c2ccccc2)nc2ccccc2c1=O)NCc1ccc(F)cc1 -1.87%
CC1(C)CC(=O)NC=C(c2ccccc2)C1 2.57%
CCCCSc1[nH]c(=O)c(C(=O)OCC)cc1C#N -3.65%
Cc1ccc(CNC(=O)CCNS(=O)(=O)c2cccc3nonc23)cc1 -10.4%
COc1ccc(CN2CCn3ncc(C(=O)Nc4ccc(Cl)cc4Cl)c3C2=O)cc1 8.32%
CC(C)C(=O)NC(NC(=S)NC1CCS(=O)(=O)C1)C(Cl)(Cl)Cl (centres undefined) 0.31%
C=C(C)CNC(=S)/N=c1\scc(C)n1CC -6.03%
C/C(=N\NS(=O)(=O)c1ccc(Br)cc1)c1cccs1 7.3%
CC(=O)Nc1ccc(S(=O)(=O)N2CCN(C3CCCCCCC3)CC2)cc1 0.06%
S=c1nccc(-c2cc(Cl)sc2Cl)[nH]1 3.11%
COC(=O)C(C(=O)Nc1cccc(C)n1)C1CCCCCC1 (centres undefined) -11.6%
COc1ccc(C)cc1NC(=O)CCS(=O)(=O)c1cccc2nonc12 24.9%
CCOC(=O)c1c(N)sc(C(C)=O)c1C 5.4%
COc1ccc(N2CCN(C(=O)CNC(=O)c3ccc(C(C)(C)C)cc3)CC2)cc1 0.23%
COc1ccc(-c2cc(C)nc3nc(N)nn23)cc1 -7.55%
COn1c(=O)c(=O)n(OC)c2ccccc21 3.76%
CCOc1ccc(NC(=O)CCS(=O)(=O)c2ccc3c(c2)CCCN3C(=O)CC)cc1 19.3%
O=C(Nc1ccc(S(=O)(=O)N2CCc3ccccc3C2)cc1)c1ccccc1 4.52%
COCCCNC(=O)C1CC(=O)N(CCc2ccccc2)C1 (centres undefined) 7.75%
